Data taken from PubChem BioAssay.

test: EMT-state selective cytotoxicity in co-culture – imaging, PC-3E GFP, TEM4-18 mCherry, primary screen (AID 1345086); settings: PC-3E GFP / TEM4-18 mCherry co-culture, imaging cell counts; measured here: epithelial PC-3E GFP cell survival; at 1 µM;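 further: cells exposed to compound for 72 h before imaging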

SMILES | normalised cell number
COc1cc([C@@H]2c3cc4c(cc3[C@H](OC(C)=O)C3COC(=O)[C@@H]32)OCO4)cc(OC)c1OC (stereo not given in full) | 0.2
COc1cc(=O)oc(/C=C/C=C/C=C/C(C)=C/[C@@]2(C)O[C@@H](C)[C@@](C)(O)[C@@H]2O)c1C | 0.87
CN1CC[C@@]2(C)c3cc(O)ccc3N(C)[C@@H]12 | 0.88
C[C@]12C=CC(=O)C=C1CCC1C2CC[C@]2(C)C(=O)CCC12 (stereo not given in full) | 1.06
CC[C@H](c1cccc(O)c1)[C@@H](C)CN(C)C | 1.05
CC(C)=CCC[C@H](C)[C@H]1CC[C@]2(C)C[C@H]3[C@@H](C(=O)C[C@@]3(C)O)/C(C=O)=C\C[C@@H]12 | 0.85
O=C(O)COc1ccc(O)cc1 | 1.09
Fc1ccc(C2CCNCC2COc2ccccc2)cc1 (stereo not given) | 1.28
CC1(C)CC(=O)C(Cl)C(=O)C1 | 1.28
COc1cc2c(c3oc4cccc(O)c4c(=O)c13)[C@@H]1C=CO[C@@H]1O2 | 1.04
O=C1NCC[C@@H]1O | 1.14
CCN1C[C@]2(OC(=O)c3ccccc3NC(C)=O)CCC(OC)[C@]34C1[C@@H](CC23)[C@@]1(O)CC(OC)[C@H]2CC4C1(O)[C@H]2OC (stereo not given in full) | 0.94
C[C@]12CC[C@H](O)C[C@H]1CCC1C2CC[C@]2(C)[C@@H](C3=CC(=O)OC3)[C@@H](O)C[C@]12O (stereo not given in full) | 0.91
C[N+]12CC(C[C@H]1c1cccnc1)C2 | 1.14
CN1C[C@H](C(=O)N[C@]2(C)O[C@@]3(O)C4CCCN4C(=O)[C@H](Cc4ccccc4)N3C2=O)C=C2c3cccc4[nH]cc(c34)C[C@H]21 (stereo not given in full) | 1.08
